Screening data deposited in PubChem by several laboratories.
The list is not random: actives were taken first. Their share in the collection is about 4.2%.
MITF act – activators of MITF-driven TRPM1 promoter reporter, primary screen, cell-based, SK-MEL-5, luciferase, single point; SK-MEL-5 TRPM1-promoter luciferase, 24 h; % of positive control, neutral wells = 0; activation, % at 12.5 µM; 300,000 compounds, 0.75% hits;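 active = mean activation of at least 80% with every replicate also reaching 80%; inconclusive = mean reaches 80% but some replicate falls short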;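 also: 0% = neutral control wells and 100% = parthenolide positive control wells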
GAA850 FXN act – FXN promoter activators, primary screen, cell-based, luciferase luminescence, HEK293 lucGAA850; HEK293 lucGAA850 FXN promoter luciferase reporter, 24 h; percent of 10 µM SAHA response; activation, % at 6 µM; 360,000 compounds, 0.56% hits; AID 540364, 2011;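 active = activation above the average of all compounds screened plus 3 SD, cutoff fixed separately per campaign, cut at about 7.5% in these data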;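 also: 0% = DMSO wells and 100% = 10 µM SAHA wells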
AHR activator – AHR activators, primary screen, cell-based, luminescence, luciferase reporter, human. Aryl hydrocarbon receptor (Homo sapiens), P35869. 320,000 compounds, 2.5% hits. AHR-responsive luciferase reporter cells. activation, % at 5 µM; in the data active = activation above about 47%;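 also: 0% = vehicle wells and 100% = reference agonist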
Target sequence (P35869 whole entry, looked up): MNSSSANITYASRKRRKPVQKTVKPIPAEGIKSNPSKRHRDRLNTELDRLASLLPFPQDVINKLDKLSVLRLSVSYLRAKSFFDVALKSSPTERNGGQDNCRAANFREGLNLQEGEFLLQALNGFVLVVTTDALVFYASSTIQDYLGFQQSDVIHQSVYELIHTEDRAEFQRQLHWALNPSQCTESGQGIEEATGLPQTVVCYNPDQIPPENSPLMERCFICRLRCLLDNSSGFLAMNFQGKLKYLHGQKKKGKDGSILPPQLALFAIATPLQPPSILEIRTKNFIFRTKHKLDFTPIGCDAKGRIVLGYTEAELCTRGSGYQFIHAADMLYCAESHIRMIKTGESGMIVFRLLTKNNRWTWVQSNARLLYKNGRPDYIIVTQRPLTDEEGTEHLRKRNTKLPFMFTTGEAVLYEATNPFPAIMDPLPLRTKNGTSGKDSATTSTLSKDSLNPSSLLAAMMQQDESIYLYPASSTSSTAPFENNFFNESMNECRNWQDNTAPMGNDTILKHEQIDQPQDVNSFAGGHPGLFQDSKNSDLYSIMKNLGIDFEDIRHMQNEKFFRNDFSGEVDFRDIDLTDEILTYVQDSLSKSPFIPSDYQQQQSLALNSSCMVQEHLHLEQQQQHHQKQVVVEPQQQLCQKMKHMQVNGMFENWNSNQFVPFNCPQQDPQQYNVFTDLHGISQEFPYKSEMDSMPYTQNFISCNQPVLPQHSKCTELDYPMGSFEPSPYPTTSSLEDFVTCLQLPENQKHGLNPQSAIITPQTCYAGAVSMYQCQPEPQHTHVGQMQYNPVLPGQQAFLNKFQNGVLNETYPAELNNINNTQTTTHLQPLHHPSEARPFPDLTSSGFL
esBAF inh – Bmi1 luciferase reporter increase in mESCs, primary screen, esBAF inhibitor project, mouse ES cells, Bmi1 luciferase knock-in, single point; 350,000 compounds, 2% hits; reporter increase, % at 12.5 µM; 24 h; 100% = twice the neutral-well signal; in the data active = activation above about 40%; inconclusive = no clear call, values can overlap the other calls;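 also: 0% = median of the plate's neutral control wells and 100% = double that signal; a rise in the Bmi1 reporter signal indicates esBAF inhibition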
Wnt act – Wnt/beta-catenin pathway activators, primary screen, cell-based, plate reader, single point. Wnt/beta-catenin reporter cell assay, activator. activation, % at 9.35 µM. 300,000 compounds, 1.2% hits. AID 743398, 2014; in the data active = activation above about 30%, passing the limit was not always enough; inconclusive = no clear call, values can overlap the other calls;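 also: 0% = neutral control wells and 100% = positive control wells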
* hit, by the source's call; ? = inconclusive; · = not tested or not shown.

SMILES | MITF act | GAA850 FXN act | AHR activator | esBAF inh | Wnt act
COc1cc(C(=O)N/N=C(\C)c2ccccn2)cc(OC)c1OC | -37 | -1 | 63* | -44 | -4
C[C@H](CO)N1C[C@H](C)[C@H](CN(C)C(=O)NC2CCCCC2)Oc2ccc(NC(=O)CCN3CCOCC3)cc2CC1=O | · | · | · | 4 | ·
Cc1ccc(Oc2cnc3ccccc3n2)cc1 | 109* | 0 | -1 | 28 | ·
CC(C)C(=O)Nc1cccc(NC(=S)NC(=O)c2ccc3c(c2)OCO3)c1 | 76 | 1 | 9 | 62* | 27
C[C@H]1CN([C@@H](C)CO)C(=O)c2cc(NC(=O)Nc3ccc4c(c3)OCO4)ccc2O[C@H]1CN(C)Cc1ccc(C(=O)O)cc1 | · | · | · | 1 | ·
Cn1ccnc1SCC(=O)n1c2c(c3ccccc31)CCCC2 | 14 | 1 | 72* | -2 | 1
COc1cccc(-c2nnc(SCC(=O)N(C(C)C)C(C)C)o2)c1 | 24 | -2 | 11 | 13 | 50*
CN(C)c1ccc(C(O)c2cc3ccccc3s2)cc1 (stereo not drawn) | 18 | -1 | · | 52* | -2
CCCCCN1C=CC(=C2C(=O)c3ccccc3C2=O)C=C1 | -98 | -12 | -10 | · | 0
CCN(CC)C(=O)c1cccc2c1C(=O)c1ccccc1-2 | -12 | 0 | 0 | -2 | -4
CCOC(=O)c1ccc2c(c1)sc(=NC(=O)c1ccco1)n2CCOC | 14 | 1 | -2 | 15 | ·
CCOC(=O)c1[nH]c2ccccc2c1NC(=O)COC | · | 1 | 33 | -3 | 2
COc1ccc(CNC(=S)N/N=C(\C)c2ccc(OC)cc2)cc1 | 10 | 1 | 9 | 8 | 0
O=C(c1cccn2c(=O)c3cc(Cl)ccc3nc12)N1CCN(Cc2ccc3c(c2)OCO3)CC1 | 9 | 4 | 70* | -2 | ·
Cc1ccc(C)c(OCC(=O)O/N=C(\N)c2cccnc2)c1 | 24 | 1 | 5 | 8 | 7
COc1ccc2oc3ccccc3c(=O)c2c1 | 73 | 4 | -1 | 48* | 33*
Cn1cc(Cl)c(C(=O)OCC(=O)Nc2nc(-c3ccc(Br)cc3)cs2)n1 | 75 | 5 | 0 | 61* | 26
CCCCNC(=S)N(C)/N=C/c1c(C)[nH]c2ccccc12 | -11 | 1 | 71* | · | 0
Cc1ccc(C(=O)Nc2ccc(N3CCOCC3)cc2)cc1 | 67 | 4 | -1 | 56* | ·
COc1cccc(/C=C/c2ccccn2)c1O | 67 | 5 | 40 | · | 42*
CCOC(=O)c1cc(-c2ccc(OC)cc2)n[nH]1 | · | 2 | 4 | 70* | 23
C[C@@H]1CCCCO[C@@H](CN(C)C(=O)Cc2ccccc2)[C@@H](C)CN([C@H](C)CO)C(=O)c2cc(NC(=O)CCCN(C)C)ccc2O1 | · | · | · | -3 | ·
COc1ccc(-c2cc3ccc(OC)cc3cn2)cc1 | -16 | -3 | 44 | -65 | 7
CO[C@H]1CN(C)C(=O)c2cc(NC(=O)C3CC3)ccc2OC[C@H](C)N(C(=O)c2ccccn2)C[C@H]1C | · | · | · | -3 | ·
COc1ccc(Oc2ncnc3sccc23)cc1 | 88* | 4 | 5 | 45* | 9
SMILES | MITF act | GAA850 FXN act | AHR activator | esBAF inh | Wnt act
Cc1ccccc1C1CCCN(C(=O)c2cc(COc3c(F)cccc3F)on2)C1 (stereo not drawn) | 4 | 0 | 2 | -2 | 15
COc1ccc(NC(=O)N(C)C[C@@H]2Oc3ccc(NC(=O)Cn4cnnn4)cc3C(=O)N([C@H](C)CO)C[C@H]2C)cc1 | · | · | · | 1 | ·
OC(COc1ccc(OCc2ccccc2)cc1)CN1CCCCC1 (stereo not drawn) | 88* | 8 | 2 | 14 | ·
C[C@H](CO)N1C[C@H](C)[C@@H](CN(C)C(=O)Nc2cccc3ccccc23)Oc2ccc(NS(=O)(=O)c3cccs3)cc2CC1=O | · | · | · | 3 | ·
O=C(Nc1ccc(C(F)(F)F)cc1)c1ccccc1Br | 66 | 4 | 28 | 55* | 6
Cc1ccccc1Nc1c(-c2ccc(N3CCOCC3)cc2)nc2cnccn12 | 36 | 6 | 4 | 56* | 33*
CN(C)/C=N/c1sc2c(c1C#N)CCCC2 | 25 | -1 | 9 | 19 | 3
C[C@@H]1CN([C@H](C)CO)S(=O)(=O)c2ccc(C#CC3CCCCC3)cc2O[C@@H]1CN(C)C(=O)Cc1ccncc1 | · | · | · | 7 | ·
CCCCCCC(=O)Nc1nc(C)c(-c2csc(Nc3ccc(Cl)cc3)n2)s1 | -17 | -1 | 62* | 0 | ·
C=CCn1cccc(C(=O)Nc2ccc(OC)c(Cl)c2)c1=O | 62 | 5 | 40 | 56* | ·
O=c1oc2ccccc2c(Nc2cccc3cccnc23)c1[N+](=O)[O-] | -22 | 2 | 57* | · | 10
Cc1ccc(-n2nnc(-c3nccn3C)n2)cc1 | -2 | 0 | 4 | -58 | 6
Cc1sc2nc(CSCC(=O)Nc3ccc(C(F)(F)F)cc3)[nH]c(=O)c2c1C | -6 | 6 | 59* | -6 | -2
C[C@@H]1CN([C@@H](C)CO)C(=O)c2cc(NC(=O)CCC(F)(F)F)ccc2O[C@@H](C)CCCCO[C@H]1CN(C)C(=O)C1CCCCC1 | · | · | · | 9 | ·
Cn1c(NCc2ccccc2O)nc2ccccc21 | ? | 0 | -1 | 53* | 13
C[C@@H]1CN([C@H](C)CO)C(=O)CCCn2cc(nn2)CO[C@@H]1CN(C)C(=O)C1CC1 | · | · | · | -2 | ·
Cc1ccc(NC(=O)c2ccc(F)cc2F)cc1 | 60 | 3 | 20 | -51 | 46*
O=C(Nc1ccccc1)C1C2CCCCC21 (stereo not drawn) | · | 0 | 1 | 21 | 2
O=C1CCCc2nc3c(cc21)C(O)Oc1ccccc1-3 (stereo not drawn) | 14 | 1 | 9 | 9 | -2
Cc1cc(C)cc(NC(=O)c2cc(C)n(Cc3cccs3)c2C)c1 | 103* | 2 | 18 | 38 | 2
C[C@@H]1CN([C@H](C)CO)C(=O)c2cc(NC(=O)C3CCCCC3)ccc2O[C@H]1CN(C)C(=O)Nc1ccc(F)cc1 | · | · | · | 1 | ·
O=C(NC(=S)Nc1cccc(NC(=S)NC(=O)c2ccccc2)c1)c1ccccc1 | 1 | 1 | · | 66* | -3
COc1ccc(S(=O)(=O)N(C)C[C@H]2Oc3ccc(NC(=O)Nc4c(C)noc4C)cc3CC(=O)N([C@H](C)CO)C[C@@H]2C)cc1 | · | · | · | 1 | ·
O=C(COC(=O)c1cccc(-n2cnnn2)c1)c1ccc(Br)cc1 | 22 | 2 | 8 | 49* | 23
C[C@@H]1CN([C@@H](C)CO)C(=O)c2cc(NS(=O)(=O)c3ccc(F)cc3)ccc2O[C@@H](C)CCCCO[C@@H]1CN(C)S(=O)(=O)c1cccs1 | · | · | · | 6 | ·
O=C(CSc1nc2ccccc2s1)NCCOc1ccccc1 | 4 | 0 | 36 | · | 4
C=CCOn1c(=O)c(-c2ccc(Cl)cc2)[n+]([O-])c2ccccc21 | 3 | -1 | · | 4 | 0
